These results are taken from publication PMC4081100, “A DNA-binding-site landscape and regulatory network analysis for NAC transcription factors in Arabidopsis thaliana”.

Common to all, as to assay: universal protein binding microarray (PBM); transcription factors of Arabidopsis thaliana; high values mean tight binding
Conditions in all cases: protein: recombinant; tags: GST; chain copies: 2; dsDNA, one strand shown

For one assay, the target named is T1, GST-ANAC092(1-176) (Arabidopsis thaliana, UniProt Q9FKA0 1-176).
T1 sequence: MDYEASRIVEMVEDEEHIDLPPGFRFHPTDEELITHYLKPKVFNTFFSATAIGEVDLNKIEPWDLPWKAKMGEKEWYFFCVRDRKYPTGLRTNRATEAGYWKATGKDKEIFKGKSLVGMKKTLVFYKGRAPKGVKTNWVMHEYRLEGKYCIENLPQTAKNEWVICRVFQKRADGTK
In short, it runs like this: (§1)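 For zinc-finger proteins, zinc acetate was added while GST-tagged NAC-domain, full-length or DNA-binding-domain proteins were induced in cells. Purification used glutathione–Sepharose 4B, and quantification used A280 or anti-GST western blot. Custom all-10-mer Agilent 4 × 180K arrays, made double-stranded by primer extension, each received a protein at 200 to 500 nM final in duplicate. Scoring covered gapped and ungapped 8-mers, with binding given as the normalised enrichment score (E-score).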

A further assay concerns the target GST-NTL6(1-168) (Arabidopsis thaliana, UniProt Q9SCK6 1-168). The method, boiled down: as §1
The next assay concerns the target T2, GST-ANAC019 NAC domain (Arabidopsis thaliana, UniProt Q9C932 14-162).
T2 sequence: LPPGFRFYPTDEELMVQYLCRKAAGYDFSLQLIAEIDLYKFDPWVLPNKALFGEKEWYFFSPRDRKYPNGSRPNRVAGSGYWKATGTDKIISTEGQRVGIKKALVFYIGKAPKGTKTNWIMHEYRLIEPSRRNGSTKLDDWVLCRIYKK
The method, boiled down: as §1

In the next assay the target is T3, GST-ANAC055(1-171) (Arabidopsis thaliana, UniProt Q9LDY8 1-171).
T3 sequence: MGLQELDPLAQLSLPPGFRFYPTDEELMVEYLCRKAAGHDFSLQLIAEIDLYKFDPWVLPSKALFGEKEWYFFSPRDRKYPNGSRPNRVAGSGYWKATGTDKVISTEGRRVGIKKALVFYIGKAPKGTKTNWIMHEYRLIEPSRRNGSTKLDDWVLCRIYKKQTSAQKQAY
In short, it runs like this:
as §1

Another assay concerns the target T4, GST-ATAF1 NAC domain (Arabidopsis thaliana, UniProt Q39013 7-158).
T4 sequence: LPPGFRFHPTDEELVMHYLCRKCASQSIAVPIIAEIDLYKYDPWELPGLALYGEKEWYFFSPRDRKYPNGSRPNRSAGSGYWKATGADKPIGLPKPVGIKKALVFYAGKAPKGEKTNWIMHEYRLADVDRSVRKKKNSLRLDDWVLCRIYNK
The method, boiled down: as §1

Assay [1] concerns the target T5, GST-ANAC092(1-285) full length (Arabidopsis thaliana, UniProt Q9FKA0 1-285).
T5 sequence: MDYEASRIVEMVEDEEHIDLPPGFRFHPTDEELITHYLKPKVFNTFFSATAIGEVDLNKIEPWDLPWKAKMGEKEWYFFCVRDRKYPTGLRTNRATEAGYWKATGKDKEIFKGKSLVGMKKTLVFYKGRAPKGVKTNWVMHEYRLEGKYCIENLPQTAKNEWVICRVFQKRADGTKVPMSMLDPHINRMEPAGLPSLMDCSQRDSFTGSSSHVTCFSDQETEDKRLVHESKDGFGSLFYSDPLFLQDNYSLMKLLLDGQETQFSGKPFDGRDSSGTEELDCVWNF
The method, boiled down:
as §1

A further assay concerns the target T6, GST-NAP(1-166) (Arabidopsis thaliana, UniProt O49255 1-166).
T6 sequence: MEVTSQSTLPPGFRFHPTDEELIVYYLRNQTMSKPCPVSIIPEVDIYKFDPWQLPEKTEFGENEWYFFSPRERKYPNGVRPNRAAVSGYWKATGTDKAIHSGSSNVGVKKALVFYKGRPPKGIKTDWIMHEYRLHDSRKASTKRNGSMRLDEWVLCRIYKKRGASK
In short, it runs like this:
as §1

The next assay has as its target T7, GST-NST2(1-184) (Arabidopsis thaliana, UniProt Q9M274 1-184).
T7 sequence: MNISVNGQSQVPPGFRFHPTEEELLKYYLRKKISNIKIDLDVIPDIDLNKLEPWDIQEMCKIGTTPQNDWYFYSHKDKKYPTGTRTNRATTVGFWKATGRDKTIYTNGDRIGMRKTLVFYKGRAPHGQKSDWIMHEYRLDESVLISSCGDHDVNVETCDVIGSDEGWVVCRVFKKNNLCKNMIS
In short, it runs like this: as §1

A further assay deals with T8, GST-NTL8 NAC domain (Arabidopsis thaliana, UniProt Q9XIN7 14-156).
T8 sequence: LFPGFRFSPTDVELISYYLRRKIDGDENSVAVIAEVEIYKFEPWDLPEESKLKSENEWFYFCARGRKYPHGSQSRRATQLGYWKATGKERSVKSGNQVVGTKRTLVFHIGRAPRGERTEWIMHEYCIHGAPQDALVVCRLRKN
In short, it runs like this:
as §1

The target in a further assay is T9, GST-SND1(1-203) (Arabidopsis thaliana, UniProt Q9LPI7 1-203).
T9 sequence: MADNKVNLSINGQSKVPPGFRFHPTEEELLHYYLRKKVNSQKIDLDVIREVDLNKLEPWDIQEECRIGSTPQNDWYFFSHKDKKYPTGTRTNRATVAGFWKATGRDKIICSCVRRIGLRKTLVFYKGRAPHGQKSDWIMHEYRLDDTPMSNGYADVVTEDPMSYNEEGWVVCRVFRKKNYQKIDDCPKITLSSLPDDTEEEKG
In short, it runs like this:
as §1

In the next assay the target is T10, GST-VND3 NAC domain (Arabidopsis thaliana, UniProt Q9FH59 12-162).
T10 sequence: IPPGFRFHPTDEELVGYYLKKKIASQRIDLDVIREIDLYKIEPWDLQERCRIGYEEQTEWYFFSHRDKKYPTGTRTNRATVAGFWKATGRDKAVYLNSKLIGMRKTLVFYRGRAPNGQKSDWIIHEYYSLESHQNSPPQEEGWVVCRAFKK
The method, boiled down:
as §1

The next assay concerns the target T11, GST-VND7 NAC domain (Arabidopsis thaliana, UniProt Q9C8W9 9-158).
T11 sequence: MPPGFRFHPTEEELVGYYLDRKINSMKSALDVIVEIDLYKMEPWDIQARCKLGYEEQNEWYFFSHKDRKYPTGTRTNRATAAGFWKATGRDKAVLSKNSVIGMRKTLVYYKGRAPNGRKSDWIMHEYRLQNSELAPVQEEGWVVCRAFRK
The method, boiled down:
as §1

GST-NTL6(1-168), sequence (Q9SCK6 1-168): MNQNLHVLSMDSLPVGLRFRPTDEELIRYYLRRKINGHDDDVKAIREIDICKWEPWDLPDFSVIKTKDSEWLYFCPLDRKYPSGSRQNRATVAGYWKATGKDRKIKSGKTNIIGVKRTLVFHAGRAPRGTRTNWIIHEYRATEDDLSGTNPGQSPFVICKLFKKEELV

Take CACGGAAG: the binding signal amounted to 0.372 E-score with GST-ANAC092(1-176); 0.0727 E-score with GST-NTL6(1-168); 0.471 E-score with GST-ANAC019 NAC domain; 0.435 E-score in the assay with GST-ANAC055(1-171); 0.343 E-score with GST-ATAF1 NAC domain; 0.403 E-score in [1]. Further, the binding signal worked out at 0.367 E-score with GST-NAP(1-166); 0.12 E-score in the assay with GST-NST2(1-184); 0.129 E-score with GST-NTL8 NAC domain; 0.164 E-score in the assay with GST-SND1(1-203); 0.435 E-score in the assay with GST-VND3 NAC domain; 0.428 E-score with GST-VND7 NAC domain.

On to CGAAGTAA, for which the binding signal in the assay with GST-ANAC092(1-176) came out at 0.199 E-score; in the assay with GST-NTL6(1-168), 0.448 E-score; with GST-ANAC019 NAC domain, 0.128 E-score; with GST-ANAC055(1-171), 0.143 E-score; with GST-ATAF1 NAC domain, 0.23 E-score; in [1], 0.279 E-score. The binding signal with GST-NST2(1-184) turned out to be 0.223 E-score; with GST-NTL8 NAC domain, 0.416 E-score; with GST-SND1(1-203), 0.303 E-score; in the assay with GST-VND3 NAC domain it was 0.138 E-score; in the assay with GST-VND7 NAC domain, 0.19 E-score.

In the case of GTTTCGTA, the binding signal in the assay with GST-ANAC092(1-176) is 0.375 E-score; with GST-NTL6(1-168), 0.0501 E-score; with GST-ANAC019 NAC domain it was 0.0919 E-score; with GST-ANAC055(1-171), 0.15 E-score; with GST-ATAF1 NAC domain, 0.173 E-score; in [1], 0.405 E-score. The binding signal with GST-NAP(1-166) amounted to 0.185 E-score; with GST-NST2(1-184), 0.163 E-score; in the assay with GST-NTL8 NAC domain, 0.0561 E-score; with GST-SND1(1-203), 0.318 E-score; in the assay with GST-VND3 NAC domain, 0.293 E-score; with GST-VND7 NAC domain, 0.124 E-score.

Regarding AATTGCGT, the binding signal in the assay with GST-ANAC092(1-176) was determined as 0.451 E-score; in the assay with GST-NTL6(1-168), 0.0568 E-score; with GST-ANAC019 NAC domain it was 0.394 E-score; in the assay with GST-ANAC055(1-171), 0.395 E-score; with GST-ATAF1 NAC domain, 0.319 E-score; in assay [1] it was 0.46 E-score. The binding signal with GST-NAP(1-166) came to 0.432 E-score; with GST-NST2(1-184) it was 0.294 E-score; with GST-NTL8 NAC domain, 0.0923 E-score; in the assay with GST-SND1(1-203), 0.412 E-score; with GST-VND3 NAC domain it was 0.415 E-score; with GST-VND7 NAC domain, 0.418 E-score.

In the case of AAAGGAAA, the binding signal with GST-ANAC092(1-176) was found to be 0.196 E-score; in the assay with GST-NTL6(1-168), 0.284 E-score; with GST-ANAC019 NAC domain, 0.105 E-score; with GST-ANAC055(1-171), 0.11 E-score; with GST-ATAF1 NAC domain, 0.153 E-score; in [1], 0.0862 E-score. In addition, the binding signal in the assay with GST-NST2(1-184) was determined as 0.179 E-score; with GST-NTL8 NAC domain it was 0.457 E-score; with GST-SND1(1-203), 0.225 E-score; with GST-VND3 NAC domain, 0.166 E-score; with GST-VND7 NAC domain it was 0.134 E-score.

Consider AAGTAATC, for which the binding signal with GST-ANAC092(1-176) came out at 0.348 E-score; with GST-NTL6(1-168), 0.414 E-score; with GST-ANAC019 NAC domain, 0.144 E-score; with GST-ANAC055(1-171), 0.154 E-score; with GST-ATAF1 NAC domain, 0.22 E-score; in [1], 0.37 E-score. Further, the binding signal was 0.285 E-score with GST-NST2(1-184); 0.328 E-score with GST-NTL8 NAC domain; 0.347 E-score with GST-SND1(1-203); 0.188 E-score with GST-VND3 NAC domain; 0.136 E-score in the assay with GST-VND7 NAC domain.

With TACGCAAA, the binding signal amounted to 0.469 E-score in the assay with GST-ANAC092(1-176); 0.104 E-score in the assay with GST-NTL6(1-168); 0.385 E-score with GST-ANAC019 NAC domain; 0.315 E-score with GST-ANAC055(1-171); 0.323 E-score with GST-ATAF1 NAC domain; 0.469 E-score in assay [1]. The binding signal worked out at 0.355 E-score with GST-NAP(1-166); 0.393 E-score in the assay with GST-NST2(1-184); 0.0978 E-score with GST-NTL8 NAC domain; 0.473 E-score with GST-SND1(1-203); 0.405 E-score with GST-VND3 NAC domain; 0.334 E-score with GST-VND7 NAC domain.
